According to PubChem BioAssay (NCI):
About 83,000 compounds went through this panel and 20% of them were active in at least one assay; those are over-represented in the sample as a whole.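 In brief: 96-well plates, 48 h treatment, single concentration, percent growth endpoint.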 Activity calls are given as the source filed them. The calls were made as follows: active = growth percent below 10; inactive = the rest.

Columns and labels:
Test in all cases: NCI-60 one-dose screen, 48 h (100 = growth as untreated, 0 = no growth, -100 = all killed)
Conditions in all cases: 10 µM unless noted
NCI-H23 lung = test system: NCI-H23 lung
NCI-H322M lung = test system: NCI-H322M lung
HOP-62 NSCLC = test system: HOP-62 NSCLC
NCI-H460 lung = test system: NCI-H460 lung
HOP-92 NSCLC = test system: HOP-92 NSCLC
NCI-H522 lung = test system: NCI-H522 lung
A549/ATCC NSCLC = test system: A549/ATCC NSCLC
786-0 renal = test system: 786-0 renal
COLO 205 colon = test system: COLO 205 colon
DU-145 prostate = test system: DU-145 prostate
MALME-3M melanoma = test system: MALME-3M melanoma
MDA-MB-231 breast = test system: MDA-MB-231 breast
SF-268 CNS = test system: SF-268 CNS
SF-295 CNS = test system: SF-295 CNS
SF-539 CNS = test system: SF-539 CNS
UACC-257 melanoma = test system: UACC-257 melanoma
M14 melanoma = test system: M14 melanoma
K-562 leukemia = test system: K-562 leukemia
RXF 393 renal = test system: RXF 393 renal

Measured: growth

O=C(O)c1cn(C2CC2)c2cc(N3CCN(C(=O)C[n+]4cccc5ccccc54)CC3)c(F)cc2c1=O
active: NCI-H522 lung -90% | MALME-3M melanoma -41.7%
inactive: NCI-H23 lung 84.4% | NCI-H322M lung 102% | HOP-62 NSCLC 98.9% | NCI-H460 lung 96.6% | HOP-92 NSCLC 95.5% | A549/ATCC NSCLC 98.7% | 786-0 renal 48.5% | COLO 205 colon 34.5% | DU-145 prostate 91.7% | MDA-MB-231 breast 99.8% | SF-268 CNS 68.2% | SF-295 CNS 107% | SF-539 CNS 69.1% | UACC-257 melanoma 82.3% | M14 melanoma 64.8%

CN1CCCC1=Nc1ccccc1
inactive: NCI-H23 lung 93.7% | NCI-H322M lung 99.2% | HOP-62 NSCLC 103% | NCI-H460 lung 111% | HOP-92 NSCLC 89% | NCI-H522 lung 83.2% | A549/ATCC NSCLC 97.9% | 786-0 renal 115% | COLO 205 colon 110% | DU-145 prostate 116% | K-562 leukemia 100% | MALME-3M melanoma 104% | MDA-MB-231 breast 109% | RXF 393 renal 103% | SF-268 CNS 124% | SF-295 CNS 96.7% | SF-539 CNS 113% | UACC-257 melanoma 101% | M14 melanoma 117%

O=C1c2ccccc2-c2c1c1c(NCCCO)nc3ccccc3c1n2Cc1ccccc1
inactive: NCI-H23 lung 35.1% | NCI-H322M lung 29.6% | NCI-H522 lung 23.3% | A549/ATCC NSCLC 16% | COLO 205 colon 62% | DU-145 prostate 13.2% | K-562 leukemia 16.9% | SF-295 CNS 23.1% | UACC-257 melanoma 56.5%
active: HOP-62 NSCLC -35.5% | NCI-H460 lung -29% | HOP-92 NSCLC -33.4% | 786-0 renal -74.3% | MALME-3M melanoma -54.6% | MDA-MB-231 breast -2.22% | RXF 393 renal -52.2% | SF-268 CNS -5.13% | SF-539 CNS -49.2% | M14 melanoma -53%

Clc1ccc2c(c1)c(-c1ccccc1)nc1nncn12
inactive: NCI-H23 lung 98.6% | NCI-H322M lung 114% | HOP-62 NSCLC 105% | NCI-H460 lung 117% | HOP-92 NSCLC 119% | NCI-H522 lung 93.1% | A549/ATCC NSCLC 106% | 786-0 renal 94.2% | COLO 205 colon 115% | DU-145 prostate 112% | K-562 leukemia 119% | MALME-3M melanoma 113% | MDA-MB-231 breast 119% | RXF 393 renal 135% | SF-268 CNS 95.6% | SF-295 CNS 101% | SF-539 CNS 95.1% | UACC-257 melanoma 115% | M14 melanoma 110%

CCCCCOc1ccc(/C=N/Nc2cc(C)nc3ccc(Br)cc23)cc1
active: NCI-H460 lung -57.9% | NCI-H522 lung 1.99% | A549/ATCC NSCLC 2.38% | 786-0 renal -90.9% | COLO 205 colon -50.4% | DU-145 prostate 0.579% | K-562 leukemia -19.6% | MALME-3M melanoma -35.9% | MDA-MB-231 breast -51.4% | RXF 393 renal -82.9% | SF-295 CNS -84.8% | SF-539 CNS -83.7%
inactive: NCI-H23 lung 75.1% | NCI-H322M lung 65.1% | HOP-62 NSCLC 58.1% | HOP-92 NSCLC 69.7% | SF-268 CNS 87.2% | UACC-257 melanoma 102% | M14 melanoma 15.5%

CC(=O)c1c(-c2ccc(OC(F)(F)F)cc2)nc2ccccn12
inactive: NCI-H23 lung 95.4% | NCI-H322M lung 90.4% | HOP-62 NSCLC 88.9% | NCI-H460 lung 103% | HOP-92 NSCLC 91% | NCI-H522 lung 51.5% | A549/ATCC NSCLC 62.8% | 786-0 renal 99% | COLO 205 colon 95.8% | DU-145 prostate 101% | K-562 leukemia 113% | MALME-3M melanoma 88.9% | MDA-MB-231 breast 94% | RXF 393 renal 108% | SF-268 CNS 94.3% | SF-295 CNS 90.2% | SF-539 CNS 92.3% | UACC-257 melanoma 81.8% | M14 melanoma 89.8%

O=C(Nc1cccc(Cl)c1)c1cc(Cl)ccc1O
inactive: A549/ATCC NSCLC 14.7% | COLO 205 colon 78.6% | DU-145 prostate 24.1% | K-562 leukemia 15.5% | SF-268 CNS 18% | SF-539 CNS 19.4%
active: NCI-H23 lung 0.837% | NCI-H322M lung 4.17% | HOP-62 NSCLC 5.65% | NCI-H460 lung 2.08% | HOP-92 NSCLC -32% | NCI-H522 lung -2.31% | 786-0 renal 5.54% | MALME-3M melanoma -17.8% | MDA-MB-231 breast 1.35% | RXF 393 renal -12.3% | SF-295 CNS -60.3% | UACC-257 melanoma -4.11% | M14 melanoma 8.3%

O=S(=O)(NCCCNc1nccc(-c2c(-c3cccc(O)c3)nc3occn23)n1)c1ccc(Br)cc1
inactive: NCI-H23 lung 101% | NCI-H322M lung 113% | HOP-62 NSCLC 124% | NCI-H460 lung 97.1% | HOP-92 NSCLC 108% | NCI-H522 lung 94.3% | A549/ATCC NSCLC 98.2% | 786-0 renal 106% | COLO 205 colon 31.9% | DU-145 prostate 97% | K-562 leukemia 67.3% | MALME-3M melanoma 11.5% | MDA-MB-231 breast 64.3% | RXF 393 renal 82.6% | SF-268 CNS 97.1% | SF-295 CNS 111% | SF-539 CNS 110% | UACC-257 melanoma 18.4% | M14 melanoma 29%

Cc1[nH]c(C(=O)Nc2ccccc2OCc2cccc(C(=O)NCCN)c2)c(Cl)c1Cl
inactive: NCI-H23 lung 78% | NCI-H322M lung 81.9% | HOP-62 NSCLC 69.2% | NCI-H460 lung 51.8% | HOP-92 NSCLC 84.6% | NCI-H522 lung 80.9% | 786-0 renal 33.9% | COLO 205 colon 68.7% | DU-145 prostate 100% | MALME-3M melanoma 58.4% | MDA-MB-231 breast 76.8% | RXF 393 renal 65.2% | SF-268 CNS 67.9% | SF-295 CNS 87.8% | SF-539 CNS 84.9% | UACC-257 melanoma 104% | M14 melanoma 87.8%
active: K-562 leukemia -47.5%

Cc1ccc(C2CC(c3cccc(Nc4ccncc4)c3)=NN2c2ccc(Cl)cc2)cc1 (configuration not stated)
active: NCI-H23 lung -83.2% | NCI-H322M lung -99.7% | HOP-62 NSCLC -65.9% | NCI-H460 lung -76.1% | HOP-92 NSCLC -90.3% | NCI-H522 lung -71.2% | A549/ATCC NSCLC -34.5% | 786-0 renal -88.4% | COLO 205 colon -66.3% | DU-145 prostate -93.3% | K-562 leukemia -18.8% | MALME-3M melanoma -86% | MDA-MB-231 breast -86% | SF-268 CNS -72% | SF-295 CNS -85.6% | SF-539 CNS -96.2% | UACC-257 melanoma -35.1%

Cc1cc2nc(-c3ccccc3)c(-c3ccccc3)nc2cc1C
inactive: NCI-H23 lung 98.2% | NCI-H322M lung 112% | HOP-62 NSCLC 111% | NCI-H460 lung 102% | HOP-92 NSCLC 89.6% | A549/ATCC NSCLC 97.9% | 786-0 renal 95.4% | COLO 205 colon 119% | DU-145 prostate 112% | MALME-3M melanoma 113% | MDA-MB-231 breast 94.5% | RXF 393 renal 111% | SF-268 CNS 116% | SF-295 CNS 90% | SF-539 CNS 109% | UACC-257 melanoma 117% | M14 melanoma 113%

c1ccc2c(-c3c4ccsc4cc4[nH]c5ccccc5c34)c[nH]c2c1
inactive: NCI-H23 lung 51.6% | NCI-H322M lung 69.6% | HOP-62 NSCLC 39.7% | NCI-H460 lung 11.6% | HOP-92 NSCLC 63.1% | NCI-H522 lung 22.7% | A549/ATCC NSCLC 39.2% | 786-0 renal 27.9% | COLO 205 colon 58.4% | DU-145 prostate 66.3% | K-562 leukemia 16% | MALME-3M melanoma 46.7% | MDA-MB-231 breast 55% | RXF 393 renal 32.2% | SF-268 CNS 40.7% | SF-295 CNS 26.7% | SF-539 CNS 17.9% | UACC-257 melanoma 66.9%
active: M14 melanoma 8.79%

C#CCn1cc(C=C2C(=O)NC(=S)NC2=O)c2cc(Cl)ccc21
active: NCI-H23 lung -4.83% | HOP-62 NSCLC -5.32% | 786-0 renal -54.2% | DU-145 prostate 3.03% | MDA-MB-231 breast -26.1% | SF-268 CNS 6.45% | SF-539 CNS -57.2%
inactive: NCI-H322M lung 80.3% | NCI-H460 lung 14.6% | HOP-92 NSCLC 48.4% | NCI-H522 lung 51.1% | A549/ATCC NSCLC 98.3% | K-562 leukemia 15% | MALME-3M melanoma 43.5% | SF-295 CNS 46.4% | UACC-257 melanoma 61.7% | M14 melanoma 44.4%

CN1C(=O)N(C)C2NC(N/N=C/c3ccccc3)=NC21 (configuration not stated)
inactive: NCI-H23 lung 100% | NCI-H322M lung 94.5% | HOP-62 NSCLC 94.5% | NCI-H460 lung 103% | HOP-92 NSCLC 102% | NCI-H522 lung 104% | A549/ATCC NSCLC 100% | 786-0 renal 104% | COLO 205 colon 106% | DU-145 prostate 108% | K-562 leukemia 107% | MALME-3M melanoma 97.9% | MDA-MB-231 breast 104% | SF-268 CNS 99.8% | SF-295 CNS 101% | SF-539 CNS 94.9% | UACC-257 melanoma 98.8% | M14 melanoma 98.8%

COc1c(Cl)cc(Cl)c2ccc(C=C3C(=O)N(C)C(=O)N(C)C3=O)nc12
inactive: NCI-H23 lung 104% | NCI-H322M lung 106% | HOP-62 NSCLC 37.3% | NCI-H460 lung 96.8% | HOP-92 NSCLC 119% | NCI-H522 lung 92.2% | A549/ATCC NSCLC 111% | 786-0 renal 53.7% | COLO 205 colon 110% | DU-145 prostate 108% | K-562 leukemia 100% | MALME-3M melanoma 107% | MDA-MB-231 breast 107% | SF-268 CNS 97.3% | SF-295 CNS 80.3% | SF-539 CNS 98.6% | UACC-257 melanoma 106%
active: M14 melanoma -15.7%

COc1ccc(-c2c(-c3ccccc3)noc2N)cc1OC
inactive: NCI-H23 lung 105% | NCI-H322M lung 96.1% | HOP-62 NSCLC 124% | NCI-H460 lung 116% | HOP-92 NSCLC 90.8% | NCI-H522 lung 86.1% | A549/ATCC NSCLC 93.8% | 786-0 renal 96.4% | COLO 205 colon 118% | DU-145 prostate 104% | K-562 leukemia 95% | MALME-3M melanoma 102% | MDA-MB-231 breast 120% | SF-268 CNS 107% | SF-295 CNS 103% | SF-539 CNS 115% | UACC-257 melanoma 88.3% | M14 melanoma 98.4%
